Results from PubChem BioAssay (NCATS).
Where “and” joins values, the source holds several entries; their conditions need not be identical. Equal entries are not always repeated. Results filed as inconclusive are left out. Calls of active or inactive are those of the source. Calls follow the shape of the dose curve; as a rule, active = well fitted cell-killing curve with a large enough effect; inconclusive = small, poorly fitted or top-dose-only effect, or effect the other way; inactive = no such curve, though single readings can be large or run the other way.

Assay: Viability qHTS for spleen associated tyrosine kinase inhibitor (SYKi) drug resistant MV4-11 cells (AID 1963824); also: nearly all actives have a fitted effect of over 35% in size
Conditions: SYKi-resistant MV4-11 viability, CellTiter-Glo, 72 h; series mostly up to 45 µM; viability, % of control: at the top concentration
In short: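 CellTiter-Glo luminescence, read 10 min after reagent addition, reports viability after a 72 hr compound exposure. Cells are an MV4-11 line made resistant to SYK inhibition, seeded at 500 per well onto compound-containing plates.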
Potency is read from the fitted curve at half-maximal effect.

Row | Structure (SMILES) | Potency | viability, % of control
1 | CC1=C2CC3OC3(C)CCC3OC3(C)CC2OC1=O (configuration not stated) | 3.66 µM (active) | 
2 | CC1(C)O[C@H]2CC(=O)OC[C@@]23C1=C(O)C(=O)[C@]1(C)C3CC[C@@]2(C)[C@H](c3ccoc3)OC(=O)[C@H]3O[C@]321 (some centres not stated) |  | 83.8% [at 17.3 µM] (inactive)
3 | CC(=O)[C@@H]1CC[C@]2(C(=O)O)CC[C@]3(C)C(CCC4[C@@]5(C)CC[C@H](O)C(C)(C)C5CC[C@]43C)C12 (some centres not stated) | 7.09 µM (active) | 
4 | C=CC(C)(C)c1[nH]c2ccccc2c1C[C@@H]1NC(=O)[C@H](Cc2c[nH]c3ccccc23)NC1=O | 0.252 µM (active) | 
5 | NC(=O)c1cnc(-c2ccc(C3(N)CCC3)cc2)c(-c2ccccc2)c1 | 20.9 µM (active) and 580 nM (active) | 
6 | O=C(O)c1cc(N(Cc2ccc(C3CCCCC3)cc2)C(=O)c2ccc(Oc3ccccc3)cc2)ccc1O | 16.4 µM (active) | 
7 | C/C=C/C=C/C(=O)OC1CC/C=C/C(O)C(O)C(CCC)OC1=O (configuration not stated) |  | 65.4% (inactive)
8 | CC1OC(OC2C(OC3C(O[C@H]4CC[C@@]5(C)C(CC[C@]6(C)C5CC=C5C7CC(C)(C)CC(O)[C@]7(C)CC[C@]56C)C4(C)C)OC(C(=O)O)C(O)C3O)OCC(O)C2O)C(O)C(O)C1O (some centres not stated) |  | 94.4% [at 9.25 µM] (inactive)
9 | O=C(Nc1ccn(Cc2ccc(O)cc2C(F)(F)F)n1)c1c(F)cccc1F | 13 µM (active) | 
10 | C[C@@H](Oc1cc(-n2cnc3ccc(OC4CCN(C)CC4)cc32)sc1C(N)=O)c1ccccc1Cl | 0.013 µM (active) | 
11 | CC1CCCC(SCC(O)C(=O)O)CC(=O)c2c(O)cc(O)cc2CC(=O)O1 (configuration not stated) | 2.24 µM (active) | 
12 | CCOc1ccc(Cc2nccc3cc(OCC)c(OCC)cc23)cc1OCC | 0.15 µM (active) | 
13 | CCN(CC)CCNC(=O)c1c(C)[nH]c(/C=C2\C(=O)Nc3ccc(Cl)cc32)c1C | 0.0146 µM (active) | 
14 | Nc1nc(NCC2CCC(CNS(=O)(=O)c3cccc4ccccc34)CC2)nc2ccccc12 (configuration not stated) | 2.31 µM (active) | 
15 | N#C/C(=C(\N)Sc1ccc(N)cc1)c1ccccc1C(F)(F)F | 7.31 µM (active) | 
16 | CC(=O)O[C@H]1CC[C@@]2(CI)C(=CC[C@@H]3[C@@H]2CC[C@]2(C)[C@@H]([C@H](C)CCCC(C)C)CC[C@@H]32)C1 |  | 83% [at 9.25 µM] (inactive)

Row | Structure (SMILES) | Potency | viability, % of control
17 | Cn1c(CO)c(-c2ccccc2)c2cc([N+](=O)[O-])ccc21 | 23.1 µM (active) | 
18 | O=c1cc(-c2ccccc2)oc2ccc(O)cc12 | 14.6 µM (active) | 
19 | C=CC(=O)Nc1cccc(CN2C(=O)N(c3c(Cl)c(OC)cc(OC)c3Cl)Cc3cnc(NCCCCN(CC)CC)nc32)c1 | 3.66 µM (active) | 
20 | C=C1C(=O)O[C@@H]2C[C@]3(C)[C@@H](CCC(C)=O)[C@@H]3C[C@H]12 | 18.4 µM (active) | 
21 | C/C(=C\C(=O)C(C)C1CCC2C3=C(CCC21C)C1(C)CCC(=O)C(C)(C)C1(O)CC3)C(C)(C)O (configuration not stated) | 10 µM (active) | 
22 | C=C[C@]1(C)C=C2CCC3C(C)(CCC[C@@]3(C)C(=O)O)C2CC1 (some centres not stated) |  | 78.1% (inactive)
23 | Nc1ncnc2c1nc(Cl)n2C1O[C@H](CO)[C@@H](O)[C@H]1O (some centres not stated) | 0.146 µM (active) | 
24 | CC1=CC(=O)[C@@]2(C(C)C)C[C@@H]12 | 13 µM (active) | 
25 | CC(C)(O)c1ccc2c(c1)C(O)CC1C(C)(C(=O)O)CCCC21C (configuration not stated) |  | 95.9% (inactive)
26 | CC(C)(C)c1ccc(-c2nc3c(N4CCN(Cc5ccc6nccnc6c5)CC4)cccc3[nH]2)cc1 | 8.2 µM (active) | 
27 | Cc1nc2cc(C(=O)NCc3ccccn3)nn2c(C)c1Cc1cccc(Cl)c1 | 20.6 µM (active) | 
28 | [2H]C([2H])([2H])C(OC(=O)[C@H](C)N[P@](=O)(OC[C@H]1O[C@@H](n2ccc(=O)[nH]c2=O)[C@](C)(F)[C@@H]1O)Oc1ccccc1)C([2H])([2H])[2H] | 9.2 µM (active) | 
29 | CO[C@H]1C[C@@H]2CC[C@@H](C)[C@@](O)(O2)C(=O)C(=O)N2CCCC[C@H]2C(=O)O[C@H]([C@H](C)C[C@@H]2CC[C@@H](OCCO)[C@H](OC)C2)CC(=O)[C@H](C)/C=C(/C)[C@@H](O)[C@@H](OC)C(=O)[C@H](C)C[C@H](C)/C=C\C=CC=C1C | 11.8 µM (active) | 
30 | CC(=O)OC1CC(C)C2(CCC3(CC(=O)OC3O)O2)C2(C)CCCC(C)(C)C12 (configuration not stated) | 10 µM (active) | 
31 | CN(C)c1ccnc2sc3c(=O)n(N4CCCCCC4)cnc3c12 | 20.6 µM (active) | 
32 | C/C=C/C=C/C(=O)O[C@@H]1C=C2COC(=O)[C@]2(O)[C@@]2(C)CCCC(C)(C)[C@H]12 | 16.1 µM (active) | 
